Measured values as given in PubChem BioAssay (NCATS).
Inconclusive results are not listed. A number with no mark means an inactive call. Calls of active or inactive are those of the source. The call rests on the fitted dose curve; in most records, active means well fitted inhibition curve with a large enough effect; inconclusive means small, poorly fitted or top-dose-only effect; inactive means flat fitted curve, though single readings scatter.

These molecules were tested on NIH3T3 (assay: Cytotoxic Profiling of Annotated Libraries Using Quantitative High-Throughput Screening (AID 1296008; further: nearly all actives have a fitted effect of over 60% in size)). Details: Five cell lines viability, CellTiter-Glo ATP luminescence, 48-72 h; max response: stronger effect = lower value.
Method in brief: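 Compounds were pin-transferred onto cells and incubated 48 or 72 hr at 37 degree Celsius, 95% humidity. CellTiter-Glo was added, plates sat 10 min at room temperature, then ATP-coupled luminescence was imaged as the viability read-out.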
On the % scale 0 is the no-effect control and ±100 the full control effect; potency means the concentration at half of the fitted maximal effect.

**Q.** How did the max response turn out when `CC1(C)CC[C@]2(C(=O)O[C@@H]3O[C@H](CO[C@@H]4O[C@H](CO)[C@@H](O)[C@H](O)[C@H]4O[C@@H]4O[C@H](CO)[C@H](O)[C@H](O)[C@H]4O)[C@@H](O)[C@H](O[C@@H]4O[C@H](CO)[C@@H](O)[C@H](O)[C@H]4O)[C@H]3O)CC[C@]3(C)C(=CCC4[C@@]5(C)CC[C@H](O[C@@H]6OC[C@@H](O)[C@H](O)[C@H]6O)[C@@](C)(C(=O)O)C5CC[C@]43C)[C@@H]2C1` (stereo partly specified) was run?
**A.** 1%

**Q.** How did the max response turn out when `CC1(C)CC[C@]2(C(=O)O)CC[C@]3(C)C(=CCC4[C@@]5(C)CC[C@H](O[C@@H]6O[C@H](C(=O)O)[C@@H](O[C@@H]7OC[C@@H](O)[C@H](O)[C@H]7O)[C@H](O)[C@H]6O)C(C)(C)C5CC[C@]43C)C2C1O` (stereo partly specified) was run?
**A.** -13.7%

**Q.** Which max response does the source give for `O=C(CCc1nnc2n(Cc3ccc(Cl)cc3)c(=O)c3ccccc3n12)NCCC1=CCCCC1` here?
**A.** 1.28%

**Q.** For `COc1ccc2cc(C(C)C(=O)Oc3ccc(C(N)=S)cc3)ccc2c1` (stereo unspecified), which max response is on record?
**A.** 3.5%

**Q.** For `COc1cc(O)cc(C)c1C(=O)O[C@H]1[C@@H](OC(C)=O)[C@H](n2ccc(=O)[nH]c2=O)O[C@@H]1CO`, which max response is on record?
**A.** 0.716%

**Q.** How did the max response turn out when `C/C=C(\C)C(=O)O[C@H]1[C@@H](O[C@]2(COC(=O)CC(C)C)O[C@H](COC(=O)C(C)CC)[C@@H](OC(C)=O)[C@@H]2O)O[C@H](COC(C)=O)[C@@H](O)[C@@H]1O` (stereo partly specified) was run?
**A.** -0.857%

**Q.** Which max response does the source give for `CC(=O)OC1/C(C)=C/C(=O)C(OC(C)=O)C(C)(C)/C=C/C(C)C(=O)C2(OC(C)=O)CC(C)C(OC(=O)c3ccccc3)C12` (stereo unspecified) here?
**A.** -16.3%

**Q.** Which max response does the source give for `C=CC1C(OC2OC(CO)C(O)C(O)C2O)OC=C(C(=O)OC)C1CC1CC(=O)CC(CCc2ccc(O)cc2)O1` (stereo unspecified) here?
**A.** -7.36%

**Q.** Which Potency does the source give for `NC1CCC(Nc2cc(-c3cccc(NCc4cccc(F)c4)n3)c(Cl)cn2)CC1` (stereo unspecified) here?
**A.** 1.16 µM (active)

**Q.** How did the max response turn out when `OCCc1ccc(O[C@@H]2O[C@H](CO)[C@@H](O)[C@H](O)[C@H]2O)cc1` was run?
**A.** 2.39%

**Q.** With `OC/C=C/c1ccc(O[C@@H]2O[C@H](CO)[C@@H](O)[C@H](O)[C@H]2O)cc1` as the molecule, how does the max response read?
**A.** -0.785%

**Q.** With `CC(C)CCC1(O)C(=O)C(C)(C)C(O[C@@H]2O[C@H](CO)[C@@H](O)[C@H](O)[C@H]2O)C(C)(C)C1O` (stereo partly specified) as the molecule, how does the max response read?
**A.** -0.747%

**Q.** Which max response does the source give for `CC(=O)OC1C[C@]2(C)C(O)CC(C)=C[C@H](OC(=O)c3ccc(O)cc3)C2[C@]1(O)C(C)C` (stereo partly specified) here?
**A.** 3.62%

**Q.** Which Potency does the source give for `COC(=O)N1CCC(n2ncc3c(N4CCOCC4)nc(-c4ccc(NC(=O)Nc5ccc(CO)cc5)cc4)nc32)CC1` here?
**A.** 1.46 µM (active)

**Q.** Which max response does the source give for `C=CC(C)(C)c1[nH]c2ccccc2c1C[C@@H]1NC(=O)[C@H](Cc2c[nH]c3ccccc23)NC1=O` here?
**A.** 0.0013%

**Q.** With `O=C(O)c1cc(I)ccc1NC(=O)[C@H](Cc1ccccc1)NCc1ccccc1` as the molecule, how does the max response read?
**A.** 1.92%

**Q.** With `Cc1cc(Nc2ccc(NC(=O)c3ccc(Nc4ccnc5ccccc45)cc3)cc2)nc(N)n1` as the molecule, how does the Potency read?
**A.** 18.4 µM (active)

**Q.** Which max response does the source give for `COc1c2c(c(C)c3c1C(=O)OC3)O[C@@]1(C)CC(O)C(C(C)(C)O)[C@](C)(CCC(=O)O)[C@H]1C2` (stereo partly specified) here?
**A.** -2.21%

**Q.** With `CC1=C2C[C@H]3O[C@@]3(C)CCC3O[C@@]3(C)C[C@@]2(O)OC1=O` (stereo partly specified) as the molecule, how does the max response read?
**A.** 2.41%

**Q.** `CC(c1ncncc1F)C(O)(Cn1cncn1)c1ccc(F)cc1F` (stereo unspecified) was tested. Which max response did it give?
**A.** -5.84%

**Q.** For `CCn1c(=O)c(-c2ccn[nH]2)cc2c(C)nc(N)nc21`, which Potency is on record?
**A.** 1.84 µM (active)

**Q.** How did the max response turn out when `CC1=C2C3OC(=O)C(C)C3(O)CCC2(C)CCC1O` (stereo unspecified) was run?
**A.** -16.2%

**Q.** With `CC1COC2(OC3CC4C5CC(O[C@@H]6O[C@H](C)[C@@H](O[C@@H]7O[C@@H](C)[C@H](O)[C@@H](O)[C@H]7O)[C@H](O)[C@H]6O)C6CC(O)CCC6(C)C5CCC4(C)C3C2C)C(O)C1` (stereo partly specified) as the molecule, how does the max response read?
**A.** 4.8%

**Q.** Which max response does the source give for `O=C(O)c1cn(C2CC2)c2cc(N3C[C@@H]4C[C@H]3CN4)c(F)cc2c1=O` here?
**A.** -4.63%

**Q.** For `C[C@@H]1O[C@@H](OC[C@H]2O[C@@H](Oc3cc(O)cc4c3C(=O)C(O)(Cc3ccc(O)cc3)O4)[C@H](O)[C@@H](O)[C@@H]2O)[C@H](O)[C@H](O)[C@H]1O` (stereo partly specified), which max response is on record?
**A.** 2.04%

**Q.** Which max response does the source give for `OC[C@H]1O[C@@H](O[C@H]2[C@H](OCc3ccccc3)O[C@H](CO[C@@H]3OC[C@@H](O)[C@H](O)[C@H]3O)[C@@H](O)[C@@H]2O)[C@H](O)[C@@H](O)[C@@H]1O` here?
**A.** -3.84%
